Hit rate of the full screen: of about 48,000 compounds, about 13,000 (27%) showed an effect of 50% or more. The list shows a part of the results.
Each compound was assayed on Wolbachia pipientis (assay: Anti-Wolbachia Cell-Based Screen). Conditions: 5 µM.
Type: functional
Set-up: scale not given: in the data most compounds retested in dose-response had high values

Point of comparison: `CCc1noc(C2CCCCN2C(=O)c2ccoc2C)n1` (stereo not given), “Percent Effect” value 16.06%. Against it:
- CCN(Cc1ccncc1)Cc1c[nH]nc1-c1ccc(F)cc1 — lower, -6.114%
- COC(=O)C1CCN(C(=O)NCC(C)Cc2cccs2)CC1 (stereo not given) — lower, -16.38%
- COc1ccccc1C(=O)NCC(c1cccn1C)N1CCOCC1 (stereo not given) — higher, 102.1%
- COc1cccc(C(=O)NCCCN2CCc3ccccc3C2)c1OC — lower, -7.552%
- COc1cccc(C(=O)NCC(c2cccn2C)N2CCCC2)c1OC (stereo not given) — higher, 106.1%
- COc1cccc(OC)c1C(=O)NCC(c1cccn1C)N1CCCC1 (stereo not given) — higher, 106.6%
- COc1ccccc1C(CNC(=O)NCc1cc[nH]n1)N1CCCC1 (stereo not given) — lower, 5.725%
- CCC(CNC(=O)c1ccccc1OC)N1CCc2ccccc2C1 (stereo not given) — lower, 13.81%
- COc1ccccc1S(=O)(=O)NCC(c1cccn1C)N(C)C (stereo not given) — lower, 1.51%
- Cc1oncc1C(=O)NCC(c1ccccc1Cl)N1CCOCC1 (stereo not given) — lower, 10.8%
- COCCN1CCC(NC(=O)C/C=C/c2ccc(C(C)C)cc2)CC1 — lower, -16.81%
- Cc1ccc(C(=O)N2CC[C@@]3(O)CCN(C(=O)N(C)C)C[C@H]3C2)cc1Cl — lower, -5.057%
- Cc1nn(C)c(C)c1C1CCCN1CCCC#N (stereo not given) — lower, 2.05%
- Cc1noc([C@@H]2C[C@H]3OCC[C@H]3N(Cc3sccc3C)C2)n1.O=C(O)C(F)(F)F — lower, 9.269%
- Cc1c(C(=O)O)sc2nc(C(F)(F)F)ccc12 — lower, -2.496%
- Cc1nc(Cc2ccccc2)nc2sc(C(=O)O)c(C)c12 — higher, 95.86%
- CCN(CC(=O)NC)C(=O)c1sc(Cc2ccccc2)nc1C — lower, -6.036%
- CN(C)C(CNC(=O)OCC(F)(F)F)c1ccsc1 (stereo not given) — higher, 23.12%
- Cc1ccc(C(=O)N(C)CCOc2ccccc2F)c(=O)[nH]1 — higher, 95.48%
- CCN(Cc1ccc(OC)c(F)c1)C(=O)c1ccc(C)[nH]c1=O — lower, -15.23%
- Cc1ccc(C(=O)N(Cc2ccccc2F)C2CC2)c(=O)[nH]1 — lower, -1.047%
- Cc1c(C(=O)N2CC(O)C2)nnn1-c1cccc2cnccc12 — lower, -2.34%
- CC(CNS(=O)(=O)c1cccc(Cl)c1)N1CCN(C)CC1 (stereo not given) — lower, 3.313%
- CCn1cc2c(n1)CN(Cc1ccc(C)o1)CC2COCC1CC1.O=C(O)C(F)(F)F (stereo not given) — higher, 26.1%
- CNC(=O)NCCc1csc2ccccc12 — lower, -2.127%
- COCCN(C)C[C@@H]1CCC[C@@H]2CN(c3ncccn3)C[C@@H]21.O=C(O)C(F)(F)F — lower, -1.943%
- Cc1ccc(NC2CCN(C(=O)Cc3csc(C)n3)CC2)nn1 — lower, 1.97%
- Cc1ccc(NC2CCN(C(=O)Cc3ccc(C)s3)CC2)nn1 — higher, 88.11%
- Cc1ccc(NC2CCN(C(=O)CCCc3ccccn3)CC2)nn1 — higher, 17.2%
- Cc1ccc(NC2CCN(C(=O)Cc3cccs3)CC2)nn1 — higher, 103.9%
- Cc1ccc(NC2CCN(C(=O)CCCc3cccs3)CC2)nn1 — higher, 117.7%
- Cc1ccc(NC2CCN(C(=O)Cn3nc(C)cc3C)CC2)nn1 — lower, -9.924%
- Cn1cc(CNc2ccc(CCN3CCC(C(N)=O)CC3)cc2)cn1 — lower, -15.36%
- CCC(CC)c1cc(CNC(=O)N2CCCC(c3ncc[nH]3)C2)on1 (stereo not given) — lower, -2.928%
- COCCO[C@@H]1CCN(Cc2csc(C)n2)[C@H]1Cc1ccccc1.O=C(O)C(F)(F)F — lower, -4.722%
- Cc1nc(CN2CC[C@H](OCC3CC3)[C@@H]2Cc2cccnc2)cs1.O=C(O)C(F)(F)F.O=C(O)C(F)(F)F — higher, 110.4%
- Cc1nc(CN2CC[C@@H](OCC3CC3)[C@@H]2Cc2cccnc2)cs1.O=C(O)C(F)(F)F.O=C(O)C(F)(F)F — higher, 96.59%
- Cc1cc(N(C)Cc2c(C)noc2C)n2nc(C)c(C)c2n1 — lower, -2.032%
- CCN(CC)CC(=O)NCc1cccnc1-n1cnc2ccccc21 — lower, -2.03%
- Cc1cnc(N2CC[C@@H]3CN(CCC(C)C)S(=O)(=O)[C@@H]3CC2)nc1 — lower, 7.109%
- NS(=O)(=O)NCc1cc(-c2ccco2)n(CC(F)(F)F)n1 — higher, 112.6%
- C[C@H](NS(C)(=O)=O)C(=O)NCc1cc(-c2ccco2)n(CC(F)(F)F)n1 — higher, 97.84%
- CC(Cc1cccs1)C(=O)NCc1cccc(N2CCCC2=O)c1 (stereo not given) — lower, 1.255%
- CC(C)NC(=O)NCc1cc(-c2ccco2)n(CC(F)(F)F)n1 — higher, 112.4%
- CC(COCC(F)(F)F)NC(=O)c1ccc(-c2ccco2)[nH]c1=O (stereo not given) — lower, -22%
- CC(C)NC(=O)NCCn1nc(C(F)(F)F)n(C)c1=O — lower, -4.799%
- Cc1cc(C)n(CC(C)CNC(=O)NCc2ccco2)n1 (stereo not given) — lower, 7.726%
- CC(C)NC(=O)NCc1ccnc(N(C)C)n1 — lower, -10.55%
- Cc1nnc2n1CCN(CCS(=O)(=O)c1ccccc1)C2 — lower, 0.264%
- CCc1noc(C2CCCCN2C(=O)c2ccn(C3CCCC3)n2)n1 (stereo not given) — higher, 52.74%
- CCc1noc(C2CCCCN2C(=O)c2ccccc2)n1 (stereo not given) — lower, 1.293%
- Cc1nnc(N2C[C@@H]3CCCO[C@@H]3[C@H](N(C)C)C2)s1 — lower, -8.785%
- CC(C)C(NC(=O)c1ccc(N2CCOCC2)nc1)c1cccs1 (stereo not given) — lower, 15.66%
- CC(C)C(C)(O)CNC(=O)Nc1ccccn1 (stereo not given) — lower, -16.52%
- CC(NC(=O)NCCNc1cccc(F)c1C#N)c1cccs1 (stereo not given) — lower, 10.58%
- CC(C)C(NC(=O)NCCNc1cnccn1)c1cccs1 (stereo not given) — higher, 101.3%
- CC(C)C(NC(=O)Nc1ccccn1)c1cccs1 (stereo not given) — higher, 56.05%
- CC(C)CC(NC(=O)CN(C)c1cnccn1)c1cccs1 (stereo not given) — lower, 9.121%
- CC(NC(=O)NCCNc1ncccn1)c1cccs1 (stereo not given) — lower, 10.74%
- CC(NC(=O)NCCNc1cnccn1)c1cccs1 (stereo not given) — lower, 5.831%
- CC(C)C(NC(=O)NCCNc1ncccn1)c1cccs1 (stereo not given) — higher, 99.08%
- COCCn1cnnc1CN(C)c1nc(N)ncc1C — lower, 15.34%
- Cc1ccc(CN(C)C(=O)CN2CCCC2c2cnn(C)c2)cc1 (stereo not given) — lower, -7.848%
- Cn1ncc(N2CCOCC2)c(Cl)c1=O — lower, 6.365%
- O=C(c1c[nH]c(=O)[nH]1)N1CCc2ccccc21 — lower, 14.35%
- c1ccc2c(N3CCOCC3)cnnc2c1 — higher, 28.28%
- O=c1[nH]cc(N2CCOCC2)c(=O)[nH]1 — higher, 76.31%
- O=c1[nH]cc(N2CCCCC2)c(=O)[nH]1 — higher, 67.95%
- O=C(Cc1c[nH]c(=O)[nH]c1=O)N1CCCCC1CCc1ccccc1 (stereo not given) — lower, -18.96%
